Reference: PubChem BioAssay (NCI)
This is part of a sample that, as a whole, favours compounds with a hit. Of some 79,000 tested, about 15% had one in any assay. The source made the active and inactive calls. Rule as the data show it: active = growth inhibition above about 70%; inactive = the rest.

How the values were obtained:
[1] = NCI Yeast Anticancer Drug Screen. Data for the rad52 strain (AID 147);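 also: 0% = growth of vehicle-treated control cultures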; settings: S. cerevisiae rad52 mutant growth inhibition, hits give high values
How it was run: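 Compounds are applied to a genetically defined yeast strain lacking normal DNA damage repair, and inhibition of growth is expressed relative to cultures given vehicle only.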

[2] = NCI Yeast Anticancer Drug Screen. Data for the wt1 strain (AID 149);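 also: 0% = growth of vehicle-treated wt1 cultures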; settings: S. cerevisiae wt1 strain (SPY 50644) growth inhibition, hits give high values
How it was run: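 Yeast wt1 strain exposed to compounds; growth inhibition measured relative to vehicle-treated controls.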

[3] = NCI Yeast Anticancer Drug Screen. Data for the rad50EPP+ strain (AID 151);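 also: 0% = growth of vehicle-treated control cultures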; settings: S. cerevisiae rad50 mutant strain, hits give high values
How it was run: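 Compounds were applied to the rad50EPP+ yeast strain, which bears a defined DNA repair alteration, and growth inhibition was determined relative to vehicle-treated cultures.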

[4] = NCI Yeast Anticancer Drug Screen. Data for the rad50 strain (AID 155);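 also: 0% = growth of vehicle-only cultures of the same strain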; settings: S. cerevisiae rad50 strain growth inhibition, hits give high values
How it was run: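 Yeast carrying a defined DNA repair defect were exposed to test compounds, and growth was compared with vehicle-treated controls to give percent inhibition.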

[5] = NCI Yeast Anticancer Drug Screen. Data for the mec2-1 strain (AID 157); settings: S. cerevisiae mec2-1 strain, hits give high values
How it was run: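 Strain: mec2-1 (DNA repair/cell cycle alteration). Compound exposure, then growth measured; inhibition expressed relative to vehicle.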

[6] = NCI Yeast Anticancer Drug Screen. Data for the rad14 strain (AID 159);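 also: 0% = growth of vehicle-treated control cultures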; settings: S. cerevisiae rad14 strain growth inhibition, hits give high values
How it was run: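 Yeast cells carrying a defined DNA-repair defect were exposed to compounds, and growth inhibition was calculated relative to vehicle-treated control cultures.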

[7] = NCI Yeast Anticancer Drug Screen. Data for the sgs1 mgt1 strain (AID 161);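 also: 0% = growth of cultures given vehicle only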; settings: S. cerevisiae sgs1 mgt1 strain, hits give high values
How it was run: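 Mutant yeast exposed to compound; growth scored against vehicle-only wells.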

[8] = NCI Yeast Anticancer Drug Screen. Data for the CLN2oe strain (AID 163);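 also: 0% = growth of vehicle-only control cultures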; settings: S. cerevisiae CLN2oe strain, hits give high values
How it was run: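 Growth of a genetically modified yeast strain is measured after compound exposure and compared with cultures given vehicle alone.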

[9] = NCI Yeast Anticancer Drug Screen. Data for the cln2 rad14 strain (AID 165);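 also: 0% = growth equal to vehicle treated cultures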; settings: S. cerevisiae cln2 rad14 strain, hits give high values
How it was run: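 Compounds are applied to the cln2 rad14 yeast strain, and growth is then compared with that of vehicle-treated cultures to give inhibition.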

[10] = NCI Yeast Anticancer Drug Screen. Data for the bub3 strain (AID 167); settings: S. cerevisiae bub3 mutant strain, hits give high values
How it was run: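 Compounds were applied to a genetically altered yeast strain carrying a cell-cycle control defect. Growth inhibition was scored against vehicle-treated controls.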

[11] = NCI Yeast Anticancer Drug Screen. Data for the wt2 strain (AID 169);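 also: 0% = growth of vehicle-treated yeast cultures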; settings: S. cerevisiae wt2 strain growth inhibition, hits give high values
How it was run: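 This strain belongs to a panel of yeast strains with defined genetic alterations in DNA damage repair or cell cycle control. Compounds are applied, and growth inhibition is measured against vehicle-treated cultures.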

[12] = NCI Yeast Anticancer Drug Screen. Data for the mlh1 strain (AID 171);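 also: 0% = growth of vehicle-treated control cultures of the same strain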; settings: S. cerevisiae mlh1 strain growth inhibition, hits give high values
How it was run: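 Growth of the mutant yeast strain after compound exposure, expressed as inhibition relative to vehicle-only controls.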

[13] = NCI Yeast Anticancer Drug Screen. Data for the sgs1 strain (AID 173);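 also: 0% = growth of vehicle-only control cultures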; settings: S. cerevisiae sgs1 mutant, hits give high values
How it was run: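 Growth of a yeast strain bearing a defined genetic alteration is measured after compound treatment. Inhibition is expressed relative to vehicle-only controls.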

[14] = NCI Yeast Anticancer Drug Screen. Data for the mlh1 rad18 strain (AID 175); settings: S. cerevisiae mlh1 rad18 strain growth inhibition, hits give high values
How it was run: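 Read-out is yeast growth inhibition, calculated against vehicle-only controls. The compound was applied to a strain engineered with DNA damage repair alterations.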

[15] = NCI Yeast Anticancer Drug Screen. Data for the rad18 strain (AID 177); settings: S. cerevisiae rad18 mutant growth inhibition, hits give high values
How it was run: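 Growth of the mutant yeast strain after compound exposure, normalised to vehicle-only cultures.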

[16] = at 5.0 µM (retest, dose inferred, filed as 0.5)
[17] = at 50.0 µM (retest, dose inferred, filed as 5.0)

Measured: growth inhibition

Cc1c2cc[n+](Cc3ccc(I)cc3)cc2c(C)c2c1[nH]c1ccccc12
active: [1]; at 11.0 µM 96% | [1]; at 33.0 µM 98% | [1]; at 100.0 µM 95% | [2]; at 11.0 µM 89% | [2]; at 33.0 µM 98% | [2]; at 100.0 µM 97% | [3]; at 33.0 µM 90% | [3]; at 100.0 µM 96% | [4]; at 11.0 µM 96% | [4]; at 33.0 µM 95% | [4]; [17] 93% | [4]; at 50.0 µM 85.5% | [4]; at 100.0 µM 89% | [5]; at 11.0 µM 96% | [5]; at 33.0 µM 97% | [5]; [17] 95% | [5]; at 50.0 µM 87.2% | [5]; at 100.0 µM 95% | [6]; at 11.0 µM 94% | [6]; at 33.0 µM 97% | [6]; at 100.0 µM 96% | [7]; [16] 74% | [7]; [17] 94% | [7]; at 50.0 µM 85.8% | [8]; at 11.0 µM 92% | [8]; at 33.0 µM 97% | [8]; at 100.0 µM 94% | [9]; [17] 94% | [9]; at 50.0 µM 86% | [10]; at 11.0 µM 97% | [10]; at 33.0 µM 96% | [10]; [17] 94% | [10]; at 50.0 µM 83.3% | [10]; at 100.0 µM 89% | [11]; at 11.0 µM 87% | [11]; at 33.0 µM 97% | [11]; at 100.0 µM 96% | [12]; at 11.0 µM 95% | [12]; at 33.0 µM 97% | [12]; at 100.0 µM 96% | [13]; at 11.0 µM 96% | [13]; at 33.0 µM 97% | [13]; at 100.0 µM 96% | [14]; [17] 94% | [14]; at 50.0 µM 89.8% | [15]; at 11.0 µM 97% | [15]; at 33.0 µM 96% | [15]; at 100.0 µM 93%
inactive: [1]; at 1.2 µM 39% | [1]; at 3.7 µM 36% | [2]; at 1.2 µM 10% | [2]; at 3.7 µM 8% | [3]; at 1.2 µM 30% | [3]; at 3.7 µM 29% | [3]; at 11.0 µM 34% | [4]; at 1.2 µM 18% | [4]; at 3.7 µM 12% | [4]; [16] 5% | [5]; at 1.2 µM 19% | [5]; at 3.7 µM 8% | [5]; [16] 33% | [6]; at 1.2 µM 12% | [6]; at 3.7 µM 0% | [8]; at 1.2 µM 14% | [8]; at 3.7 µM 19% | [9]; [16] 17% | [10]; at 1.2 µM 18% | [10]; at 3.7 µM 18% | [10]; [16] 55% | [11]; at 1.2 µM -21% | [11]; at 3.7 µM -24% | [12]; at 1.2 µM 35% | [12]; at 3.7 µM 35% | [13]; at 1.2 µM 42% | [13]; at 3.7 µM 27% | [14]; [16] 35% | [15]; at 1.2 µM 40% | [15]; at 3.7 µM 31%

N/C(=N/N=C/c1cc(Br)cc(Br)c1O)NO
inactive: [1]; at 1.2 µM -37% | [1]; at 3.7 µM -26% | [1]; at 11.0 µM 17% | [2]; at 1.2 µM -94% | [2]; at 3.7 µM -40% | [2]; at 11.0 µM -13% | [3]; at 1.2 µM -27% | [3]; at 3.7 µM -24% | [3]; at 11.0 µM -6% | [3]; at 33.0 µM 28% | [4]; at 1.2 µM -39% | [4]; at 3.7 µM -34% | [4]; [16] -1% | [4]; at 11.0 µM 6% | [5]; at 1.2 µM -89% | [5]; at 3.7 µM -62% | [5]; [16] 13% | [5]; at 11.0 µM -6% | [6]; at 1.2 µM -19% | [6]; at 3.7 µM -1% | [7]; [16] 10% | [8]; at 1.2 µM -6% | [8]; at 3.7 µM -11% | [8]; at 11.0 µM 25% | [9]; [16] 7% | [10]; at 1.2 µM -40% | [10]; at 3.7 µM -60% | [10]; [16] -5% | [10]; at 11.0 µM 44% | [11]; at 1.2 µM -2% | [11]; at 3.7 µM -9% | [11]; at 11.0 µM 35% | [12]; at 1.2 µM -78% | [12]; at 3.7 µM -40% | [12]; at 11.0 µM 58% | [13]; at 1.2 µM -35% | [13]; at 3.7 µM -28% | [13]; at 11.0 µM 59% | [14]; [16] 16% | [15]; at 1.2 µM -30% | [15]; at 3.7 µM -20%
active: [1]; at 33.0 µM 90% | [1]; at 100.0 µM 97% | [2]; at 33.0 µM 90% | [2]; at 100.0 µM 98% | [3]; at 100.0 µM 73% | [4]; at 33.0 µM 90% | [4]; [17] 99% | [4]; at 50.0 µM 96.1% | [4]; at 100.0 µM 97% | [5]; at 33.0 µM 87% | [5]; [17] 99% | [5]; at 50.0 µM 85.8% | [5]; at 100.0 µM 96% | [6]; at 11.0 µM 82% | [6]; at 33.0 µM 97% | [6]; at 100.0 µM 98% | [7]; [17] 99% | [7]; at 50.0 µM 97.8% | [8]; at 33.0 µM 95% | [8]; at 100.0 µM 98% | [9]; [17] 99% | [9]; at 50.0 µM 92.3% | [10]; at 33.0 µM 93% | [10]; [17] 99% | [10]; at 50.0 µM 87% | [10]; at 100.0 µM 97% | [11]; at 33.0 µM 94% | [11]; at 100.0 µM 98% | [12]; at 33.0 µM 93% | [12]; at 100.0 µM 97% | [13]; at 33.0 µM 93% | [13]; at 100.0 µM 96% | [14]; [17] 99% | [14]; at 50.0 µM 98.7% | [15]; at 11.0 µM 75% | [15]; at 33.0 µM 94% | [15]; at 100.0 µM 97%
